Measurements from paper PMC7862700, “An all-to-all approach to the identification of sequence-specific readers for epigenetic DNA modifications on cytosine”.

Key:
Assay in all cases: DAPPL (digital affinity profiling via proximity ligation, sequencing); 10 mM Tris-HCl pH 7.5, 50 mM NaCl, 1 mM DTT, 4% glycerol, room temperature, 30 min; GST-TFs on glutathione beads, 16-mer random dsDNA library, 0.1% formaldehyde crosslink after washing; high values mean tight binding
FEV = target: T1, FEV (Homo sapiens, UniProt Q99581 1-238); conditions: protein: recombinant; tags: N-terminal GST; dsDNA, one strand shown
T1 sequence: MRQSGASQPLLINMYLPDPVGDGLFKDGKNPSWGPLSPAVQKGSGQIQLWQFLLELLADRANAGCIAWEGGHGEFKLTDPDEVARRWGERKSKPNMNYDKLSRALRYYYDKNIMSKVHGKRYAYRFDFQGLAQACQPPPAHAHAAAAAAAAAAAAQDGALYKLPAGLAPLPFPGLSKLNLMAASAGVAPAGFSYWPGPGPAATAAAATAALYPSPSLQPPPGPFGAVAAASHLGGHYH
Procedure, shortened: (§1)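 The binding signal reported is, for every hexamer, its read frequency for a factor over its read frequency for the tag-only sample. Reads came from pools of yeast-expressed, GST-fused human transcription factors on glutathione beads, barcoded with DNA and mixed with that sample, which were incubated with 200 nmole of a random double-stranded 16-mer DNA library in Tris/NaCl/DTT/glycerol buffer at room temperature for 30 min. After washing, the pools were crosslinked with 0.1% formaldehyde, proximity-ligated with BsaI/T4 ligase for 1 h at 37 °C, PCR-amplified and sequenced on an Illumina NextSeq500.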

ETV5 = ETV5 (Homo sapiens, UniProt P41161 1-510); conditions: protein: recombinant; tags: N-terminal GST; dsDNA, one strand shown
Sequence of ETV5 (P41161 whole entry): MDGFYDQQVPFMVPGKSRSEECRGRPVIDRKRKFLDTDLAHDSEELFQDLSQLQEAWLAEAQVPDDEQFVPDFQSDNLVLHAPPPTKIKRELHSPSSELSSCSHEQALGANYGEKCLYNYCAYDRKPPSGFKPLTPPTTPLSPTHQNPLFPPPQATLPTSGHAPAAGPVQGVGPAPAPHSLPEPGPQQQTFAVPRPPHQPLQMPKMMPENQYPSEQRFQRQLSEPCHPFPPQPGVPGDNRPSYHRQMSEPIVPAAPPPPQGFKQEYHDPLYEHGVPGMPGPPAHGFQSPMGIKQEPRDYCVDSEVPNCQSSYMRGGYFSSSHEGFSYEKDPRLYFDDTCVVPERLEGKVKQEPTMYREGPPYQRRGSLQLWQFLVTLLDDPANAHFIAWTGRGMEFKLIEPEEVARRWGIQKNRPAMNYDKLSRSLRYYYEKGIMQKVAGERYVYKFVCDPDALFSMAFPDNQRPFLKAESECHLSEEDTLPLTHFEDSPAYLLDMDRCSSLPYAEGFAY
Procedure, shortened: as §1

HSF1 = HSF1 (Homo sapiens, UniProt Q00613 1-529); conditions: protein: recombinant; tags: N-terminal GST; chain copies: 3; dsDNA, one strand shown
Sequence of HSF1 (Q00613 whole entry): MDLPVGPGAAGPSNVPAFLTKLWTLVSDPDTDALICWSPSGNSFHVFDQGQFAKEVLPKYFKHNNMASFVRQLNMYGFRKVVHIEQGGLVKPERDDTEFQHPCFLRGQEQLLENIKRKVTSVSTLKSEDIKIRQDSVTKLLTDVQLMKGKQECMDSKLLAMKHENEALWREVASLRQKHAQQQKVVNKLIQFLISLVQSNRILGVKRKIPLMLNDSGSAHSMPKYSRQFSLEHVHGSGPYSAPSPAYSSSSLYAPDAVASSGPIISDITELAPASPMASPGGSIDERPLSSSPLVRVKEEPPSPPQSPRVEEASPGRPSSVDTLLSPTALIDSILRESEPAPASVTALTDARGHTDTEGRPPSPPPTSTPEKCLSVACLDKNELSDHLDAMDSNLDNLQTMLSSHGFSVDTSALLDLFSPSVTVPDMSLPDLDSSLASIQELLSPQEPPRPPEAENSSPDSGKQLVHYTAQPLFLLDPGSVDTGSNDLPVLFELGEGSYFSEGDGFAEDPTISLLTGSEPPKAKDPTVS
Procedure, shortened: as §1

SPIC = target: T2, SPIC (Homo sapiens, UniProt Q8N5J4 1-248); conditions: protein: recombinant; tags: N-terminal GST; dsDNA, one strand shown
T2 sequence: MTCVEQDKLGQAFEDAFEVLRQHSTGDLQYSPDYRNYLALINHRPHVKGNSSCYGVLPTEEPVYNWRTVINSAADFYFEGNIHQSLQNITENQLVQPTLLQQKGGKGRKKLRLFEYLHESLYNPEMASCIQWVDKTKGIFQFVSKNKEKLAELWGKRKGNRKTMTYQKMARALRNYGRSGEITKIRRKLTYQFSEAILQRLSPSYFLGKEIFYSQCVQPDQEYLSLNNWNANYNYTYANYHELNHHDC
Procedure, shortened: as §1

ELF4 = ELF4 (Homo sapiens, UniProt Q99607 1-663); conditions: protein: recombinant; tags: N-terminal GST; dsDNA, one strand shown
Sequence of ELF4 (Q99607 whole entry): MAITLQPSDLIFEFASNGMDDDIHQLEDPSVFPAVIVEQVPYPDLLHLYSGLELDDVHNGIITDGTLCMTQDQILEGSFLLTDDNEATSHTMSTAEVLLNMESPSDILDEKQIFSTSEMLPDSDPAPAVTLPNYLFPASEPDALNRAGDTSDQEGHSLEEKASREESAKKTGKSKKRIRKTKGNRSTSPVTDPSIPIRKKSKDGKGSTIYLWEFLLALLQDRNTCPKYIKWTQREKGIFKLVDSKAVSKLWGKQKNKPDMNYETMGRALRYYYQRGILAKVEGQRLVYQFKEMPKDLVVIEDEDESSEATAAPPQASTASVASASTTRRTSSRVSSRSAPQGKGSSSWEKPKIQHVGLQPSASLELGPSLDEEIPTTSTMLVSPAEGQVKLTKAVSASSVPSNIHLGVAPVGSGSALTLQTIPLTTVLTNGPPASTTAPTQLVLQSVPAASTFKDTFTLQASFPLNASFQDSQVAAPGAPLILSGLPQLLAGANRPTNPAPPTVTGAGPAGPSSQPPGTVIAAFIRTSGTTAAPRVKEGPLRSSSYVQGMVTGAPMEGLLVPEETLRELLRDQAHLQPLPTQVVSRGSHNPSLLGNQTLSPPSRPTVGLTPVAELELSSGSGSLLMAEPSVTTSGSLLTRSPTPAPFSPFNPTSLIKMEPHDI
Procedure, shortened: as §1

ELK4 = target: T3, ELK4 (Homo sapiens, UniProt P28324-2 1-405); conditions: protein: recombinant; tags: N-terminal GST; dsDNA, one strand shown
T3 sequence: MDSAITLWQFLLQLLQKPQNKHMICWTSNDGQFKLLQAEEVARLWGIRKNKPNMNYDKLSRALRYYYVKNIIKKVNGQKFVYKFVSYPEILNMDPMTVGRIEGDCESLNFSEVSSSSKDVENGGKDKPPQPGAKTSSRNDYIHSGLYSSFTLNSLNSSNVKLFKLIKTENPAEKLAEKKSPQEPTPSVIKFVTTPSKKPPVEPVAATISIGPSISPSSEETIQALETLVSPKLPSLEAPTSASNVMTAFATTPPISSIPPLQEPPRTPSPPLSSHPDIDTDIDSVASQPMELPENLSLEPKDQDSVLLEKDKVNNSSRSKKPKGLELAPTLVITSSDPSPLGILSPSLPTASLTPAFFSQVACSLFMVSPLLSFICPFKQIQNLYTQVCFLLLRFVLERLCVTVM
Procedure, shortened: as §1

ETV2 = target: T4, ETV2 (Homo sapiens, UniProt O00321 1-342); conditions: protein: recombinant; tags: N-terminal GST; dsDNA, one strand shown
T4 sequence: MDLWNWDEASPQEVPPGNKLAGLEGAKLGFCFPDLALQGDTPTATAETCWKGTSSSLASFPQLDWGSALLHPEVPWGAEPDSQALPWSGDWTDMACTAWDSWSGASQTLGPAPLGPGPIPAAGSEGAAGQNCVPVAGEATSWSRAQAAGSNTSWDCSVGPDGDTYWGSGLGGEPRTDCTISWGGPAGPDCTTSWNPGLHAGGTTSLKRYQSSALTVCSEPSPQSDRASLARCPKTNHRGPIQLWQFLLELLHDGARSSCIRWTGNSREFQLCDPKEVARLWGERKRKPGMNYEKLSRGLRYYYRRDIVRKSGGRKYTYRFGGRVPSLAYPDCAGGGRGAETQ
Procedure, shortened: as §1

ELF3 = target: T5, ELF3 (Homo sapiens, UniProt P78545 1-371); conditions: protein: recombinant; tags: N-terminal GST; dsDNA, one strand shown
T5 sequence: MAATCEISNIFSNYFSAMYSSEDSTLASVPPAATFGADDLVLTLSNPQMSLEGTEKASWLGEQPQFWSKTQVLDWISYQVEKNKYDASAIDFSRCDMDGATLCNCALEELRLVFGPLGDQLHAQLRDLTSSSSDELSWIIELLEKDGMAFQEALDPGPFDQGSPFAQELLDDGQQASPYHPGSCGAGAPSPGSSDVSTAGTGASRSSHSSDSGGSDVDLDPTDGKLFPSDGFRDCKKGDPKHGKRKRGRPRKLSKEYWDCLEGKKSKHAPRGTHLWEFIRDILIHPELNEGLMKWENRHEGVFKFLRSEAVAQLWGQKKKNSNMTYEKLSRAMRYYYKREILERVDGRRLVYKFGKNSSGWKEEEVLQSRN
Procedure, shortened: as §1

CRX = CRX (Homo sapiens, UniProt O43186 1-299); conditions: protein: recombinant; tags: N-terminal GST; dsDNA, one strand shown
Sequence of CRX (O43186 whole entry): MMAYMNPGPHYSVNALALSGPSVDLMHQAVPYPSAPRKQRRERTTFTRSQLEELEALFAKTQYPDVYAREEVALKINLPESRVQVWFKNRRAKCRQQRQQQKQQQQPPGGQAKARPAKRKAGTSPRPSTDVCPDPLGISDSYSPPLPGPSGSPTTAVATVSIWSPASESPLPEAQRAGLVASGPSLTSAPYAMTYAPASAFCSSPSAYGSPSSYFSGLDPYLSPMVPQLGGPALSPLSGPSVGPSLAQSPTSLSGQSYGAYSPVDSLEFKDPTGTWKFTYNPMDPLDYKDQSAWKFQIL
Procedure, shortened: as §1

ETV1 = ETV1 (Homo sapiens, UniProt P50549 1-477); conditions: protein: recombinant; tags: N-terminal GST; dsDNA, one strand shown
Sequence of ETV1 (P50549 whole entry): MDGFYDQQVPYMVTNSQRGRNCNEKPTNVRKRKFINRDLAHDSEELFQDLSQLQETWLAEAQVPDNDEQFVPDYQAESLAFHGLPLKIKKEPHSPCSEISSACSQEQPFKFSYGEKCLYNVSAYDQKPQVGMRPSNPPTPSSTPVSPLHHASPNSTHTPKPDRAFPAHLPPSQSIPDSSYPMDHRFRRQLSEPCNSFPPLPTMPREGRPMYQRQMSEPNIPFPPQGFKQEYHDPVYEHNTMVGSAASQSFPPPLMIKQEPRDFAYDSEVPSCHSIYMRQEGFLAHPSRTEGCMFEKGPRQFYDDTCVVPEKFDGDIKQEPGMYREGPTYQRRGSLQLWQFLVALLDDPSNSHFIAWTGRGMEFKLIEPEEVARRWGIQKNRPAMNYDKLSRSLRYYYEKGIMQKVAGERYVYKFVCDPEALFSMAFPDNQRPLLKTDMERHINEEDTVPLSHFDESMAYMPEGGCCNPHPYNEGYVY
Procedure, shortened: as §1

ERF = target: T6, ERF (Homo sapiens, UniProt P50548 1-548); conditions: protein: recombinant; tags: N-terminal GST; dsDNA, one strand shown
T6 sequence: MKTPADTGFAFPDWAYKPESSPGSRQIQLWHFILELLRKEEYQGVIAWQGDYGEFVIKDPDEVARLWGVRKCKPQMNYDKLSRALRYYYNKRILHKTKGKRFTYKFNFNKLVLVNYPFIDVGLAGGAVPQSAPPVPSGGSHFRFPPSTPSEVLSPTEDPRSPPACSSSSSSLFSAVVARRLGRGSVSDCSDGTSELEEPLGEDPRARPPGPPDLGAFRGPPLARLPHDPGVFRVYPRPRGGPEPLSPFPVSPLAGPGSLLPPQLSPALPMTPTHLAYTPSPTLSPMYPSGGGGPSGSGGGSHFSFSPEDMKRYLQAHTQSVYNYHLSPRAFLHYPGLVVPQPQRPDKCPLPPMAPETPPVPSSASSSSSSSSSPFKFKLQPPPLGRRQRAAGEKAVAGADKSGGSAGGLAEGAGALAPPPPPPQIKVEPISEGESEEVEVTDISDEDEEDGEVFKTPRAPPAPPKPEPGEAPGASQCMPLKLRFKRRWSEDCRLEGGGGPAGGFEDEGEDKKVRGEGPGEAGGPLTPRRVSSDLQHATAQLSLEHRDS
Procedure, shortened: as §1

ETV3L = target: T7, ETV3L (Homo sapiens, UniProt Q6ZN32 1-361); conditions: protein: recombinant; tags: N-terminal GST; dsDNA, one strand shown
T7 sequence: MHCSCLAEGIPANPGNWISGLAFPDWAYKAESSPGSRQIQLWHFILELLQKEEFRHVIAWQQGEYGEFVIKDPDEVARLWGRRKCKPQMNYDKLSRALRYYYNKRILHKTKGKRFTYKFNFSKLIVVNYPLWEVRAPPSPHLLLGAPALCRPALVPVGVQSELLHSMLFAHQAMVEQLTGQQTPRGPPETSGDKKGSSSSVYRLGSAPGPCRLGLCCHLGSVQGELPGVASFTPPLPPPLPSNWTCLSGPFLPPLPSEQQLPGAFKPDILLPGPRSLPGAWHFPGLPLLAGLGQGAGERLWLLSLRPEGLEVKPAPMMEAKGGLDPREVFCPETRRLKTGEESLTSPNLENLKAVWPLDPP
Procedure, shortened: as §1

ETS2 = target: T8, ETS2 (Homo sapiens, UniProt P15036 1-469); conditions: protein: recombinant; tags: N-terminal GST; dsDNA, one strand shown
T8 sequence: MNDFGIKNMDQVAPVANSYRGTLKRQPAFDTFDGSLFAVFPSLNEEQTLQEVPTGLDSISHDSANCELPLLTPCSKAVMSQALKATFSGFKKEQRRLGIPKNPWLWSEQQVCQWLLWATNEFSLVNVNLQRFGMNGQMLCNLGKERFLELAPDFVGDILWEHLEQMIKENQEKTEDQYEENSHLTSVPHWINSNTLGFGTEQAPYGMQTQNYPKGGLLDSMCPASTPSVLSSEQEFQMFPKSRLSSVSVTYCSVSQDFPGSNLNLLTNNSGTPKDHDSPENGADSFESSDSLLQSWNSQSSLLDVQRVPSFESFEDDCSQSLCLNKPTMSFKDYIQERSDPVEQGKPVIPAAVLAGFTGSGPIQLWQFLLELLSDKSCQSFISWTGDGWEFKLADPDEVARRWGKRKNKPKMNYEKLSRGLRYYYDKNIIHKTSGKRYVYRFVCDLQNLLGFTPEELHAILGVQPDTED
Procedure, shortened: as §1

SPDEF = target: T9, SPDEF (Homo sapiens, UniProt O95238 1-335); conditions: protein: recombinant; tags: N-terminal GST; dsDNA, one strand shown
T9 sequence: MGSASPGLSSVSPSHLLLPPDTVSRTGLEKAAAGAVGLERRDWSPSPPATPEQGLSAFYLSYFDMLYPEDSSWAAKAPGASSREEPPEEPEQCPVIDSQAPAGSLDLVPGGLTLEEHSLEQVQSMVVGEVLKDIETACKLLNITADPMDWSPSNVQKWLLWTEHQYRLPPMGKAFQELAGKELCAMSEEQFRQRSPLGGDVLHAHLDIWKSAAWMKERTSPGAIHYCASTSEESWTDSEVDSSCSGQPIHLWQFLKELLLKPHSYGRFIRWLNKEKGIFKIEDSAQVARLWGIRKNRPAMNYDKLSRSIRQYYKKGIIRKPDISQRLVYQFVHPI
Procedure, shortened: as §1

ETV7 = target: T10, ETV7 (Homo sapiens, UniProt Q9Y603 1-341); conditions: protein: recombinant; tags: N-terminal GST; dsDNA, one strand shown
T10 sequence: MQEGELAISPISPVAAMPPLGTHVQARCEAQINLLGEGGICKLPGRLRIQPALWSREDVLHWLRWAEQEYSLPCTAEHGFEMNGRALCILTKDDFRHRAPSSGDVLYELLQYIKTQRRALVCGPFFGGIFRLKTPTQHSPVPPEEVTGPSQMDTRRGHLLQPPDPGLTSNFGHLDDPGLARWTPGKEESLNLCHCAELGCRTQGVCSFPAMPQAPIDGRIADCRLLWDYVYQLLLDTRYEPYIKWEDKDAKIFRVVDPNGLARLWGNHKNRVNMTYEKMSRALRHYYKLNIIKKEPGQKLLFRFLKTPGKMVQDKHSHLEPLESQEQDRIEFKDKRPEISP
Procedure, shortened: as §1

ELF5 = target: T11, ELF5 (Homo sapiens, UniProt Q9UKW6-2 1-255); conditions: protein: recombinant; tags: N-terminal GST; dsDNA, one strand shown
T11 sequence: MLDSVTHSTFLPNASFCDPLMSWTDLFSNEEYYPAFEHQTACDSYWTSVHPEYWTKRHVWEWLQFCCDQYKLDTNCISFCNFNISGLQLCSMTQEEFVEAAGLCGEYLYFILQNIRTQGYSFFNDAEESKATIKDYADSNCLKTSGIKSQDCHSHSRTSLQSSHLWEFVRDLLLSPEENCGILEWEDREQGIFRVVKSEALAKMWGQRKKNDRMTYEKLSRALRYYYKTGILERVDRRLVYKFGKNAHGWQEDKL
Procedure, shortened: as §1

ETV3 = target: T12, ETV3 (Homo sapiens, UniProt P41162-2 1-143); conditions: protein: recombinant; tags: N-terminal GST; dsDNA, one strand shown
T12 sequence: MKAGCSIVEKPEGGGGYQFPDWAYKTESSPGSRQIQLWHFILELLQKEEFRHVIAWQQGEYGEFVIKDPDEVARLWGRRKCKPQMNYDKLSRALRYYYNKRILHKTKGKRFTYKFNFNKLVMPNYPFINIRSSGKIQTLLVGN
Procedure, shortened: as §1

ETV6 = ETV6 (Homo sapiens, UniProt P41212 1-452); conditions: protein: recombinant; tags: N-terminal GST; dsDNA, one strand shown
Sequence of ETV6 (P41212 whole entry): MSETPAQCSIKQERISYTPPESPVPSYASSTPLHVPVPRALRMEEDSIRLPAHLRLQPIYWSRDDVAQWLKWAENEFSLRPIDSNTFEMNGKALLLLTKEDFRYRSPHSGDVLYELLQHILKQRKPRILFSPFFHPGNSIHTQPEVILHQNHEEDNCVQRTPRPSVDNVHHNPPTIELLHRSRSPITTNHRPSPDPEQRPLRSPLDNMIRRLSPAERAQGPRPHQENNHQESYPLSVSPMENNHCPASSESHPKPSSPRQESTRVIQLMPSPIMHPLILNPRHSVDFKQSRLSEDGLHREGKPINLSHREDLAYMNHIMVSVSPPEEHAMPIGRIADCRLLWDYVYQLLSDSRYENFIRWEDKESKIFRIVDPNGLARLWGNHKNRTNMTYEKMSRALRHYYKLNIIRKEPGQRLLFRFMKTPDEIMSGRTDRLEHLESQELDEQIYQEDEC
Procedure, shortened: as §1

TATAAT
binding signal (FEV): 1.16 fold enrichment (6-mer frequency, TF over GST control)
binding signal (ETV5): 1.17 fold enrichment (6-mer frequency, TF over GST control)
binding signal (HSF1): 1.82 fold enrichment (6-mer frequency, TF over GST control)
binding signal (SPIC): 1.1 fold enrichment (6-mer frequency, TF over GST control)
binding signal (ELF4): 1.13 fold enrichment (6-mer frequency, TF over GST control)
binding signal (ELK4): 1.25 fold enrichment (6-mer frequency, TF over GST control)
binding signal (ETV2): 1.3 fold enrichment (6-mer frequency, TF over GST control)
binding signal (ELF3): 1.27 fold enrichment (6-mer frequency, TF over GST control)
binding signal (CRX): 2.69 fold enrichment (6-mer frequency, TF over GST control)
binding signal (ETV1): 1.15 fold enrichment (6-mer frequency, TF over GST control)
binding signal (ERF): 1.25 fold enrichment (6-mer frequency, TF over GST control)
binding signal (ETV3L): 1.23 fold enrichment (6-mer frequency, TF over GST control)
binding signal (ETS2): 1.19 fold enrichment (6-mer frequency, TF over GST control)
binding signal (SPDEF): 1.27 fold enrichment (6-mer frequency, TF over GST control)
binding signal (ETV7): 1.17 fold enrichment (6-mer frequency, TF over GST control)
binding signal (ELF5): 1.18 fold enrichment (6-mer frequency, TF over GST control)
binding signal (ETV3): 1.19 fold enrichment (6-mer frequency, TF over GST control)
binding signal (ETV6): 1.24 fold enrichment (6-mer frequency, TF over GST control)
